MBD2 inh: inhibitors of MBD2 binding to methylated DNA, primary screen, biochemical, TR-FRET, DNA-binding domain, human | 370,000 tested, 0.31% active | MBD2 binding to methylated oligonucleotide | inhibition, % at 4.4 µM | Methyl-CpG-binding domain protein 2 (Homo sapiens), Q9UBB5; in the data active = inhibition above about 13%
LEDGF integ inh: blockers of LEDGF/p75-dependent integrase strand transfer – biochemical, TR-FRET, high throughput, primary screen | 370,000 tested, 0.64% active | TR-FRET IN-LEDGF/p75 DNA integration, Eu/Cy5 | AID 743269, 2014 | inhibition, % at 3.7 µM;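 active = inhibition above the screen-wide mean plus 3 SD, cut at about 13% in these data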;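 also: signal is the Cy5 over europium emission ratio at 671 and 618 nm; 0% = plate median of compound wells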
TCR-CD3 inh: inhibitors of human TCR-CD3 interaction, primary screen, biochemical, fluorescence, TAMRA-labeled TCR probe. inhibition, % at 9.4 µM. 360,000 tested, 0.37% active. AID 651800, 2012. T-cell receptor (TCR); in the data active = inhibition above about 19%;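 also: recombinant mutant TCR 2C K166C tagged with TAMRA read by polarization; 0% = receptor in buffer alone and 100% = receptor with positive control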
Rin1-Abl PPI inh: inhibitors of Rin1-Abl protein binding, primary screen, biochemical, TR-FRET; AID 588664, 2011; Tyrosine-protein kinase ABL1 (Homo sapiens) + Ras and Rab interactor 1 (Homo sapiens), …; 360,000 tested, 0.4% active; inhibition, % at 7.35 µM; in the data active = inhibition above about 5%, passing the limit was not always enough
UHRF1 MBD2 ctr: UHRF1 methylated DNA binding inhibitors, primary screen, counter-screen for MBD2 inhibitor project, biochemical, TR-FRET, human UHRF1, single concentration; E3 ubiquitin-protein ligase UHRF1 (Homo sapiens), Q96T88; UHRF1 binding to methylated oligo; inhibition, % at 4.4 µM; 370,000 tested, 0.75% active; AID 687016, 2013; in the data active = inhibition above about 21%;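 also: UHRF1 SRA domain binding a hemimethylated CpG hairpin DNA probe; 0% = median of test compound wells and 100% = reference inhibitor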
Target sequence (Q96T88 whole entry, looked up, the tested form may be a part): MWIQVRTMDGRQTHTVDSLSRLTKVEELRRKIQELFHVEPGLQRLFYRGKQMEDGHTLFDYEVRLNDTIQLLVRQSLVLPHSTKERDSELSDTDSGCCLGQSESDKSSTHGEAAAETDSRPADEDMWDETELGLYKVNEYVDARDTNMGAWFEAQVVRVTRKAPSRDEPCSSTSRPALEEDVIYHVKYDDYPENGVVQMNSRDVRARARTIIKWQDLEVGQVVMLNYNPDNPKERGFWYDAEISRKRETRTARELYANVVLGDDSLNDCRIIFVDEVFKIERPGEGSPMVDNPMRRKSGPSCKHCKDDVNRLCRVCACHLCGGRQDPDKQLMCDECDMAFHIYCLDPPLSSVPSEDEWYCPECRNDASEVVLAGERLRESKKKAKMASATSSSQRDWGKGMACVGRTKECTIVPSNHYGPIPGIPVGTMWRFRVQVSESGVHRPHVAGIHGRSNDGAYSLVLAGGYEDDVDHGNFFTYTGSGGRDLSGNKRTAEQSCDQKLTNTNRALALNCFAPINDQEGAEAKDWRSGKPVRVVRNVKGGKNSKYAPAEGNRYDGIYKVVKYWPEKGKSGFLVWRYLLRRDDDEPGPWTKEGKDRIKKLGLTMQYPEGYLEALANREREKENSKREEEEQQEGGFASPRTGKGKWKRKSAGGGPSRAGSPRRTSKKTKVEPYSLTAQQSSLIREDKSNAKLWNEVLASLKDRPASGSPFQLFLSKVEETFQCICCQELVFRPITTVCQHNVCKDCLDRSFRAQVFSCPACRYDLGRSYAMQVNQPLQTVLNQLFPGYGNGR
Numbers without * were called inactive; . = not tested or not shown. Shown are actives, neighbours in structure and some others; about 2% of the full set was active somewhere.

SMILES	MBD2 inh	LEDGF integ inh	TCR-CD3 inh	Rin1-Abl PPI inh	UHRF1 MBD2 ctr
S=C(N/N=C/c1ccc2ncccc2c1)Nc1cccnc1	-1.8	-5.6	-8.6	-1.0	-4.8
CCN(CCN1CCCC1)C(=O)c1cc(COc2ccccc2SC)on1	-3.3	0.2	-4.7	0.3	0.6
COc1cccc(C(=O)N2CCC2(C)C(=O)O)c1 (stereo not drawn)	-3.7	-1.0	-3.0	-4.1	3.0
CCCNC(=O)c1cc(C2CCCCN2S(=O)(=O)Cc2cccc(C(F)(F)F)c2)on1 (stereo not drawn)	-2.7	-1.4	-3.5	3.4	0.7
CCCCCCCCN1C(=O)[C@@H](CC(=O)NCCCN2CCCC2=O)C[C@@]2(C(=O)OC)C1=C[C@H](C(C)(C)C)O[C@@H]2C	-1.1	3.6	-2.4	.	34.5*
CCCN(CC(=O)Nc1ccccc1OC)C(=O)CC1CCCC1	4.1	-3.3	-8.1	-3.0	1.2
C#CCn1c2ccccc2c2nc3ccccc3nc21	0.3	-2.1	-3.5	-3.7	23.1*
COc1cccc(NC(=O)Nc2nc3ncccn3c2-c2ccc(C)cc2)c1	4.0	-0.6	.	.	-2.0
Cc1ccc([N+](=O)[O-])cc1NC(=O)/C=C/C(=O)O	-5.6	-8.6	-4.5	-2.2	40.2*
C#CCOCCOCCOCCNc1nc(N2CCN(C(=O)CCCCCCCCCCNC(=O)[C@H](CCCCN)n3cc(C)nn3)CC2)nc(N2CCN(C(=O)CCCCCCCCCCNC(=O)[C@@H]([C@H](C)CC)n3cc(CCCCCN)nn3)CC2)n1	.	.	.	12.2*	.
COc1ccc(NCc2cc3ccccc3[nH]c2=O)cc1	-5.1	0.6	-3.2	0.6	-7.0
CCOC(=O)CN1C(=O)N2C[C@H]3CON(C)[C@H]3C[C@H]2c2ccccc21	-4.0	5.8	0.5	1.1	46.7*
CCOC(=O)CSc1ccc2nnc(-c3ccccc3)n2n1	-1.5	-1.5	2.8	-2.1	-1.4
COc1cccc(S(=O)(=O)N(C)C[C@H]2OCc3cnnn3CCCC(=O)N([C@@H](C)CO)C[C@H]2C)c1	9.7	-0.6	-2.8	0.2	22.0*
COc1ccc(NS(=O)(=O)NC(=O)c2c[nH]c3ccccc23)cc1	1.1	0.1	-1.9	-1.8	-1.7
O=C1NC(=O)C(=C2CCOC2=O)N1	-1.3	1.0	3.5	3.6	0.9
CC(=O)N1CC(=O)N(c2ccccc2)C1=O	-2.5	-4.6	-3.2	2.4	5.5
CCOc1ccccc1N(CC(=O)NC1CCCCC1)C(=O)c1nsc(Cl)c1Cl	1.8	0.9	-3.1	1.8	21.6*
COCCN(Cc1nnc(-c2cccs2)o1)C(=O)CN1C(=O)NC2(CCCCC2)C1=O	8.0	4.1	0.9	-1.1	5.1
CC(C)(C)Cc1c(-c2ccc(F)cc2)nc2ccc(Br)cn12	-3.4	0.7	-1.6	0.0	20.8*
Cc1ccc(Cn2cc(SCC(=O)Nc3nccs3)c3ccccc32)cc1	0.9	-4.4	-1.3	1.0	2.9
COc1ccc(CCNS(=O)(=O)c2cc3c4c(c2)CC(=O)N4CCC3)cc1	2.9	0.5	-1.2	1.4	25.8*
O=C1NC(=S)SC1=C1CCCC1	4.3	8.0	1.1	-1.6	21.3*
Cc1ccc(Cl)cc1NC(=S)N(Cc1ccccc1)Cc1cccnc1	9.4	-7.4	-4.7	-2.0	24.8*
O=C(NCc1ccncc1)C1Cc2c(-c3ccc(Cl)cc3)ccnc2O1 (stereo not drawn)	1.8	-1.6	-1.1	-1.7	0.4
CCC(=O)NC(c1cccs1)c1ccc2cccnc2c1O (stereo not drawn)	-4.3	-10.2	-9.7	9.8*	-5.6
COC(=O)C(Cc1ccccc1)OS(N)(=O)=O (stereo not drawn)	3.1	2.6	-2.0	2.4	0.9
COc1ccc(-c2cc(-c3ccccc3)nc(Cl)n2)cc1OC	-4.1	3.1	7.6	6.2	29.8*

Compound activity: PubChem BioAssay, The Scripps Research Institute Molecular Screening Center
